Several values for one entry are separate records, joined by “and”; a condition that tells them apart may be missing. Equal values may be shown once. Hit rate of the full screen: of about 5,500 compounds, about 2,000 (36%) were called active. About 18% were inconclusive and are not listed. Rule as the data show it: active = normalized growth mostly below about 0.91 (no sharp cut-off); inconclusive = no clear call, values can overlap the other calls; inactive = mostly above about 0.92. This is one part of the list.
Assay: chemical genetic growth profiling, strain panel (AID 1159580);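 also: tested at 20 µM; growth read once vehicle control cultures reached saturation at 30 °C; 1 = growth at the plate median or of vehicle wells; lower values mean less growth of the strain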
Details: S. cerevisiae deletion strains, growth OD

Measured: normalized growth

Cc1cc(O)cc(C)c1Cl
inactive: locus YAL021C, strain ccr4, stronger effect = lower value 0.918 | locus YAL030W, strain snc1, stronger effect = lower value 0.961 | locus YBR021W, strain FUR4, stronger effect = lower value 1.04 | locus YBR171W, strain sec66, stronger effect = lower value 0.912 | locus YBR229C, strain ROT2, stronger effect = lower value 0.993 | locus YBR231C, strain swc5, stronger effect = lower value 0.945 | locus YCL029C, strain bik1, stronger effect = lower value 0.981 | locus YCL069W, strain vba3, stronger effect = lower value 0.929 | locus YDL005C, strain med2, stronger effect = lower value 1.02 | locus YDL035C, strain GPR1, stronger effect = lower value 0.942 | locus YDL040C, strain nat1, stronger effect = lower value 0.968 | locus YDL074C, strain BRE1, stronger effect = lower value 0.968 | locus YDL101C, strain DUN1, stronger effect = lower value 1.01 | locus YDL185W, strain tfp1, stronger effect = lower value 0.988 | locus YDL192W, strain arf1, stronger effect = lower value 1.02 | locus YDR001C, strain nth1, stronger effect = lower value 0.951 | locus YDR069C, strain doa4, stronger effect = lower value 0.992 | locus YDR101C, strain arx1, stronger effect = lower value 0.928 | locus YDR150W, strain NUM1, stronger effect = lower value 0.998 | locus YDR162C, strain NBP2, stronger effect = lower value 0.957 | locus YDR297W, strain sur2, stronger effect = lower value 0.968 | locus YDR318W, strain mcm21, stronger effect = lower value 0.981 | locus YDR334W, strain swr1, stronger effect = lower value 0.957 | locus YDR388W, stronger effect = lower value 1 | locus YDR502C, strain sam2, stronger effect = lower value 0.949 | locus YEL003W, strain gim4, stronger effect = lower value 0.965 | locus YEL037C, strain rad23, stronger effect = lower value 0.953 | locus YEL061C, strain CIN8, stronger effect = lower value 0.988 | locus YER110C, stronger effect = lower value 1 | locus YER155C, strain BEM2, stronger effect = lower value 0.992 | locus YER167W, strain BCK2, stronger effect = lower value 0.975 | locus YFR010W, strain ubp6, stronger effect = lower value 0.93 | locus YGL086W, strain mad1, stronger effect = lower value 0.945 | locus YGL167C, strain pmr1, stronger effect = lower value 0.999 | locus YGL173C, strain kem1, stronger effect = lower value 0.927 | locus YGL227W, strain vid30, stronger effect = lower value 0.949 | locus YGL240W, strain doc1, stronger effect = lower value 0.978 | locus YGL248W, strain PDE1, stronger effect = lower value 0.999 | locus YGR078C, strain PAC10, stronger effect = lower value 0.974 | locus YGR135W, strain pre9, stronger effect = lower value 0.994 | locus YGR252W, strain gcn5, stronger effect = lower value 0.979 | locus YHR013C, strain ard1, stronger effect = lower value 0.97 | locus YHR030C, strain SLT2, stronger effect = lower value 0.995 and 0.921 | locus YHR079C, strain IRE1 (second series), stronger effect = lower value 0.996 | locus YHR079C, strain IRE1, stronger effect = lower value 0.929 | locus YHR094C, strain hxt1, stronger effect = lower value 1 | locus YHR129C, strain ARP1, stronger effect = lower value 0.998 | locus YHR200W, strain rpn10, stronger effect = lower value 0.984 | locus YIL066C, strain RNR3, stronger effect = lower value 0.981 | locus YIL073C, strain SPO22, stronger effect = lower value 1.04 | locus YIL125W, strain kgd1, stronger effect = lower value 0.993 | locus YIR030C, strain dcg1, stronger effect = lower value 0.998 | locus YJL092W, strain hpr5, stronger effect = lower value 0.923 | locus YJL095W, strain BCK1 (second series), stronger effect = lower value 0.951 | locus YJL095W, strain BCK1, stronger effect = lower value 0.986 and 0.94 | locus YJL115W, strain asf1, stronger effect = lower value 0.997 | locus YJL129C, strain trk1, stronger effect = lower value 0.899 | locus YJL134W, strain LCB3, stronger effect = lower value 0.998 | locus YJL154C, strain vps35, stronger effect = lower value 0.96 | locus YJL168C, strain set2, stronger effect = lower value 1 | locus YJL187C, strain SWE1 (second series), stronger effect = lower value 1 | locus YJR043C, strain POL32, stronger effect = lower value 0.96 | locus YJR066W, strain TOR1, stronger effect = lower value 0.955
active: locus YAL026C, strain drs2, stronger effect = lower value 0.831 | locus YBL061C, strain skt5, stronger effect = lower value 0.914 | locus YBR009C, strain hhf1, stronger effect = lower value 0.873 | locus YBR023C, strain chs3, stronger effect = lower value 0.899 | locus YBR279W, strain paf1, stronger effect = lower value 0.899 | locus YCL011C, strain gbp2, stronger effect = lower value 0.906 | locus YCL016C, strain dcc1, stronger effect = lower value 0.892 | locus YCL061C, strain MRC1, stronger effect = lower value 0.916 | locus YCR088W, strain abp1, stronger effect = lower value 0.891 | locus YDR137W, strain rgp1, stronger effect = lower value 0.41 | locus YDR159W, strain sac3, stronger effect = lower value 0.588 | locus YDR195W, strain ref2 1.35 [resistant] | locus YDR335W, strain msn5, stronger effect = lower value 0.898 | locus YDR392W, strain spt3, stronger effect = lower value 0.653 | locus YEL061C, strain CIN8 (second series), stronger effect = lower value 0.898 | locus YER015W, strain faa2, stronger effect = lower value 0.839 | locus YER016W, strain bim1, stronger effect = lower value 0.874 | locus YER111C, strain swi4, stronger effect = lower value 0.905 | locus YER155C, strain BEM2 (second series), stronger effect = lower value 0.603 | locus YGL078C, strain dbp3, stronger effect = lower value 0.919 | locus YGL253W, strain hxk2, stronger effect = lower value 0.895 | locus YHR027C, strain rpn1, stronger effect = lower value 0.838 | locus YHR142W, strain chs7, stronger effect = lower value 0.77 | locus YJL164C, strain tpk1, stronger effect = lower value 0.887 | locus YJL166W, strain qcr8, stronger effect = lower value 0.849

From PubChem BioAssay AID1159580 (chemical genetic matrix, 2015)
